About 79,000 compounds went through this panel and 15% of them were active in at least one assay; those are over-represented in the sample as a whole. Calls of active or inactive are those of the source. Rule as the data show it: active = growth inhibition above about 70%; inactive = the rest.
How the values were obtained:
[1] = NCI Yeast Anticancer Drug Screen. Data for the rad52 strain (AID 147);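 also: 0% = growth of vehicle-treated control cultures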; settings: S. cerevisiae rad52 mutant growth inhibition, active compounds read high
Method in brief: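 Inhibition of yeast growth, referenced to vehicle controls, was the measured output for a strain with defective DNA damage repair.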

[2] = NCI Yeast Anticancer Drug Screen. Data for the wt1 strain (AID 149);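 also: 0% = growth of vehicle-treated wt1 cultures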; settings: S. cerevisiae wt1 strain (SPY 50644) growth inhibition, active compounds read high
Method in brief: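 Compounds are added to wt1 yeast cultures. Growth is then measured. Inhibition is expressed relative to vehicle-treated controls.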

[3] = NCI Yeast Anticancer Drug Screen. Data for the rad50EPP+ strain (AID 151);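 also: 0% = growth of vehicle-treated control cultures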; settings: S. cerevisiae rad50 mutant strain, active compounds read high
Method in brief: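 Genetically defined yeast (rad50EPP+, DNA damage repair alteration) is grown with compound, and inhibition of growth is expressed relative to vehicle-treated controls.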

[4] = NCI Yeast Anticancer Drug Screen. Data for the mgt1 strain (AID 153); settings: S. cerevisiae mgt1 mutant growth inhibition, active compounds read high
Method in brief: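 In the mgt1 strain, test compounds were added and growth inhibition was determined relative to vehicle-treated controls.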

[5] = NCI Yeast Anticancer Drug Screen. Data for the rad50 strain (AID 155);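 also: 0% = growth of vehicle-only cultures of the same strain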; settings: S. cerevisiae rad50 strain growth inhibition, active compounds read high
Method in brief: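 Inhibition values express reduced yeast growth in compound-treated cultures relative to vehicle-treated controls.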

[6] = NCI Yeast Anticancer Drug Screen. Data for the mec2-1 strain (AID 157); settings: S. cerevisiae mec2-1 strain, active compounds read high
Method in brief: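 Each compound was tested on mec2-1 yeast, a strain altered in DNA damage repair or cell cycle control. Growth inhibition is reported relative to vehicle.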

[7] = NCI Yeast Anticancer Drug Screen. Data for the rad14 strain (AID 159);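 also: 0% = growth of vehicle-treated control cultures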; settings: S. cerevisiae rad14 strain growth inhibition, active compounds read high
Method in brief: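 A mutant yeast strain defective in DNA damage repair is treated with compound; inhibition of its growth is scored against untreated, vehicle-exposed cultures.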

[8] = NCI Yeast Anticancer Drug Screen. Data for the sgs1 mgt1 strain (AID 161);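 also: 0% = growth of cultures given vehicle only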; settings: S. cerevisiae sgs1 mgt1 strain, active compounds read high
Method in brief: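 Read-out: growth inhibition vs vehicle controls. Cells: mutant yeast strain deficient in DNA damage repair.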

[9] = NCI Yeast Anticancer Drug Screen. Data for the CLN2oe strain (AID 163);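 also: 0% = growth of vehicle-only control cultures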; settings: S. cerevisiae CLN2oe strain, active compounds read high
Method in brief: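 First, the altered yeast strain was treated with each compound; second, its growth was measured; finally, inhibition was derived by comparison with vehicle controls.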

[10] = NCI Yeast Anticancer Drug Screen. Data for the cln2 rad14 strain (AID 165);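 also: 0% = growth equal to vehicle treated cultures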; settings: S. cerevisiae cln2 rad14 strain, active compounds read high
Method in brief: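 Test compounds were added to cln2 rad14 yeast cultures; inhibition of growth was then determined by comparison with vehicle treatment.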

[11] = NCI Yeast Anticancer Drug Screen. Data for the bub3 strain (AID 167); settings: S. cerevisiae bub3 mutant strain, active compounds read high
Method in brief: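 Steps: expose the mutant yeast strain to compound; grow alongside vehicle-treated cultures; measure growth; express inhibition against the vehicle cultures.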

[12] = NCI Yeast Anticancer Drug Screen. Data for the wt2 strain (AID 169);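 also: 0% = growth of vehicle-treated yeast cultures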; settings: S. cerevisiae wt2 strain growth inhibition, active compounds read high
Method in brief: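 The panel's yeast strains carry defined changes in DNA repair or cell cycle genes. Each strain is grown with compound, and growth loss is scored relative to vehicle.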

[13] = NCI Yeast Anticancer Drug Screen. Data for the mlh1 strain (AID 171);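 also: 0% = growth of vehicle-treated control cultures of the same strain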; settings: S. cerevisiae mlh1 strain growth inhibition, active compounds read high
Method in brief: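 Inhibition values reflect reduced yeast growth in the presence of compound, referenced to vehicle controls, using a strain chosen for its alteration in DNA repair or cell cycle control.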

[14] = NCI Yeast Anticancer Drug Screen. Data for the sgs1 strain (AID 173);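 also: 0% = growth of vehicle-only control cultures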; settings: S. cerevisiae sgs1 mutant, active compounds read high
Method in brief: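 Vehicle-treated cultures served as reference for growth inhibition of a yeast strain altered in DNA damage repair or cell cycle control after compound exposure.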

[15] = NCI Yeast Anticancer Drug Screen. Data for the mlh1 rad18 strain (AID 175); settings: S. cerevisiae mlh1 rad18 strain growth inhibition, active compounds read high
Method in brief: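 Inhibition values reflect reduced growth of mutant yeast versus vehicle-treated controls following compound exposure; the mutations affect DNA damage repair.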

[16] = NCI Yeast Anticancer Drug Screen. Data for the rad18 strain (AID 177); settings: S. cerevisiae rad18 mutant growth inhibition, active compounds read high
Method in brief: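 Steps: expose repair-mutant yeast to compound; measure growth; express as inhibition relative to vehicle control.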

[17] = at 5.0 µM (retest, dose inferred, filed as 0.5)
[18] = at 50.0 µM (retest, dose inferred, filed as 5.0)

Measured: growth inhibition

CC1=C(SCCO)C(=O)c2ccccc2C1=O
active: [3]; at 33.0 µM 75% | [3]; at 100.0 µM 71% | [5]; [18] 99% | [5]; at 50.0 µM 84.2% | [6]; [18] 80% | [6]; at 50.0 µM 73.3% | [8]; [18] 72% | [8]; at 50.0 µM 81.5% | [11]; [18] 77% | [11]; at 50.0 µM 81.2% | [15]; at 50.0 µM 81.1%
inactive: [1]; at 1.2 µM -4% | [1]; at 3.7 µM 1% | [1]; at 11.0 µM 13% | [1]; at 33.0 µM 68% | [1]; at 100.0 µM 67% | [2]; at 1.2 µM -4% | [2]; at 3.7 µM -4% | [2]; at 11.0 µM -2% | [2]; at 33.0 µM 4% | [2]; at 100.0 µM 4% | [3]; at 1.2 µM -7% | [3]; at 3.7 µM 5% | [3]; at 11.0 µM 35% | [4]; at 1.2 µM -3% | [4]; at 3.7 µM -3% | [4]; at 11.0 µM 23% | [4]; at 33.0 µM -10% | [4]; at 100.0 µM 6% | [5]; at 1.2 µM -3% | [5]; at 3.7 µM 0% | [5]; [17] 1% | [5]; at 11.0 µM -8% | [5]; at 33.0 µM 37% | [5]; at 100.0 µM 42% | [6]; at 1.2 µM -1% | [6]; at 3.7 µM -1% | [6]; [17] -22% | [6]; at 11.0 µM 0% | [6]; at 33.0 µM 13% | [6]; at 100.0 µM 11% | [7]; at 1.2 µM 2% | [7]; at 3.7 µM 3% | [7]; at 11.0 µM 8% | [7]; at 33.0 µM 17% | [7]; at 100.0 µM 20% | [8]; [17] -37% | [9]; at 1.2 µM 0% | [9]; at 3.7 µM -5% | [9]; at 11.0 µM -2% | [9]; at 33.0 µM 12% | [9]; at 100.0 µM 14% | [10]; [17] -16% | [10]; [18] 27% | [10]; at 50.0 µM 67.2% | [11]; at 1.2 µM -4% | [11]; at 3.7 µM -1% | [11]; [17] -19% | [11]; at 11.0 µM 5% | [11]; at 33.0 µM 29% | [11]; at 100.0 µM 29% | [12]; at 1.2 µM -2% | [12]; at 3.7 µM 0% | [12]; at 11.0 µM 3% | [12]; at 33.0 µM 18% | [12]; at 100.0 µM 17% | [13]; at 1.2 µM 0% | [13]; at 3.7 µM -2% | [13]; at 11.0 µM 7% | [13]; at 33.0 µM 8% | [13]; at 100.0 µM 5% | [14]; at 1.2 µM -2% | [14]; at 3.7 µM -2% | [14]; at 11.0 µM 7% | [14]; at 33.0 µM 40% | [14]; at 100.0 µM 35% | [15]; [17] -29% | [15]; [18] 62% | [16]; at 1.2 µM -12% | [16]; at 3.7 µM -10% | [16]; at 11.0 µM -3% | [16]; at 33.0 µM 33% | [16]; at 100.0 µM 51%

O=[N+]([O-])c1cccc2nc3ccccc3c(NCCCN3CCOCC3)c12
inactive: [2]; at 1.2 µM -8% | [2]; at 3.7 µM 38% | [3]; at 1.2 µM 19% | [3]; at 3.7 µM 46% | [4]; at 1.2 µM 16% | [4]; at 3.7 µM 43% | [9]; at 1.2 µM -7% | [9]; at 3.7 µM 46% | [11]; at 1.2 µM -14% | [11]; at 3.7 µM 0% | [11]; [17] 0% | [11]; at 11.0 µM 53% | [12]; at 1.2 µM -1% | [12]; at 3.7 µM 19% | [13]; at 1.2 µM 16% | [13]; at 3.7 µM 54%
active: [1]; at 1.2 µM 95% | [1]; at 3.7 µM 97% | [1]; at 11.0 µM 98% | [1]; at 33.0 µM 98% | [1]; at 100.0 µM 98% | [2]; at 11.0 µM 90% | [2]; at 33.0 µM 97% | [2]; at 100.0 µM 98% | [3]; at 11.0 µM 76% | [3]; at 33.0 µM 92% | [3]; at 100.0 µM 96% | [4]; at 11.0 µM 91% | [4]; at 33.0 µM 97% | [4]; at 100.0 µM 98% | [5]; at 1.2 µM 89% | [5]; at 3.7 µM 94% | [5]; [17] 85% | [5]; at 11.0 µM 96% | [5]; at 33.0 µM 97% | [5]; [18] 97% | [5]; at 50.0 µM 96% | [5]; at 100.0 µM 98% | [6]; at 1.2 µM 90% | [6]; at 3.7 µM 97% | [6]; [17] 91% | [6]; at 11.0 µM 98% | [6]; at 33.0 µM 99% | [6]; [18] 99% | [6]; at 50.0 µM 97.3% | [6]; at 100.0 µM 99% | [7]; at 1.2 µM 98% | [7]; at 3.7 µM 98% | [7]; at 11.0 µM 98% | [7]; at 33.0 µM 98% | [7]; at 100.0 µM 98% | [8]; [17] 92% | [8]; [18] 98% | [8]; at 50.0 µM 96.9% | [9]; at 11.0 µM 92% | [9]; at 33.0 µM 96% | [9]; at 100.0 µM 99% | [10]; [17] 98% | [10]; [18] 99% | [10]; at 50.0 µM 98.4% | [11]; at 33.0 µM 93% | [11]; [18] 97% | [11]; at 50.0 µM 90.1% | [11]; at 100.0 µM 98% | [12]; at 11.0 µM 76% | [12]; at 33.0 µM 96% | [12]; at 100.0 µM 98% | [13]; at 11.0 µM 94% | [13]; at 33.0 µM 98% | [13]; at 100.0 µM 99% | [14]; at 1.2 µM 91% | [14]; at 3.7 µM 94% | [14]; at 11.0 µM 96% | [14]; at 33.0 µM 97% | [14]; at 100.0 µM 98% | [15]; [17] 95% | [15]; [18] 98% | [15]; at 50.0 µM 98.2% | [16]; at 1.2 µM 96% | [16]; at 3.7 µM 96% | [16]; at 11.0 µM 97% | [16]; at 33.0 µM 97% | [16]; at 100.0 µM 99%

— PubChem BioAssay (NCI)
